Compounds with a hit are over-represented: about 6.7% of the library has one in this group of screens.
Tcruzi prolif: T. cruzi intracellular proliferation inhibitors, primary screen, cell-based, beta-gal Tulahuen parasites, NIH3T3 host, luminescence; AID 624255, 2012; 77,000 tested, 5.9% active; T. cruzi beta-gal in NIH3T3, GalScreen luminescence, 90 h; inhibition, % at 8.34 µM;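 active = mean inhibition above about 93%, with at least 55% of replicates each passing it, limit read from the data, passing the limit was not always enough; inconclusive = only one of those two conditions holds; inactive = neither condition holds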
C diff HTS: C. difficile growth inhibitors, primary screen, HTS. 86,000 tested, 0.25% active. Clostridium difficile clinical isolate growth, OD600, 24 h; hits give low values. growth activity, negative = inhibition, % at 16 µg/mL (by protocol). AID 1259249, 2017;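 active = mean growth activity at or below -80% and every replicate also at or below -80%; inconclusive = mean at or below -80% but some replicate above -80%; inactive = mean growth activity above -80%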
Pf Dd2 growth: P. falciparum Dd2 growth inhibitors, primary screen, SYBR Green fluorescence, single dose replicates; activity change, % at 10 µM; 94,000 tested, 2.3% active; 72 h; hits give low values; in the data active = activity change below about -80%; inconclusive = no clear call, values can overlap the other calls
Hits are given with their value; n = inactive; u = inconclusive; x = not tested or not shown; ! = not confirmed by another sample.

SMILES	Tcruzi prolif	C diff HTS	Pf Dd2 growth
COc1ccccc1CNC(=O)C[C@H]1C[C@H]2c3cc(NC(=O)Cc4ccncc4)ccc3O[C@H]2[C@H](CO)O1	n	n	-87
C[C@@H]1CCCCO[C@@H](CN(C)C(=O)Nc2ccccc2)[C@@H](C)CN([C@H](C)CO)C(=O)c2cc(NS(=O)(=O)c3ccc(F)cc3)ccc2O1	n	n	n
CC(C)C#Cc1ccc2c(c1)O[C@H](CN(C)C(=O)c1ccccc1)[C@H](C)CN([C@H](C)CO)S2(=O)=O	n	n	n
O=C(C[C@H]1CC[C@H]2[C@@H](COC[C@H](O)CN2C(=O)Nc2cc(Cl)cc(Cl)c2)O1)N1CCOCC1	n	-96!	x
O=C(C1CC1)N1CCCCN2[C@@H](CO)[C@@H](c3ccc(C#CC4CC4)cc3)[C@@H]2C1	n	n	n
Cc1ccc(S(=O)(=O)Nc2cccc3c2O[C@H](CN(C)Cc2ccc(C(=O)Nc4ccccc4N)cc2)[C@@H](C)CN([C@H](C)CO)C3=O)cc1	x	n	n
COc1ccc2c3c(n(C)c2c1)[C@H](CO)N(C(C)=O)CC31CCN(C(=O)C2CC2)CC1	x	n	n
C[C@@H]1CN([C@@H](C)CO)C(=O)c2cc(NS(=O)(=O)c3ccc(Cl)cc3)ccc2O[C@@H](C)CCCCO[C@@H]1CN(C)S(=O)(=O)c1cccs1	n	n	n
O=C(Nc1ccccc1F)N1CCCCN2[C@H](CO)[C@@H](c3ccc(C#Cc4ccccc4)cc3)[C@H]2C1	n	n	n
O=C(C[C@H]1CC[C@@H](NC(=O)C2CCOCC2)[C@@H](CO)O1)Nc1ccccc1	x	n	n
C[C@H]1CCCCO[C@@H](CN(C)C(=O)Nc2ccc(C(F)(F)F)cc2)[C@@H](C)CN([C@@H](C)CO)C(=O)c2cc(NC(=O)Nc3cccc4ccccc34)ccc2O1	n	n	n
O=C(c1ccc(F)cc1)N1CC(=O)N2[C@H](CO)[C@H](c3ccc(C#CCC4CCCC4)cc3)[C@H]2C1	x	n	n
C[C@@H]1CN([C@H](C)CO)C(=O)c2cc(C#C[C@@H](C)O)cnc2O[C@@H]1CN(C)C(=O)c1ccccc1	n	n	n
O=C(NCC[C@@H]1CC[C@@H](NC(=O)c2ccc3c(c2)OCO3)[C@H](CO)O1)Nc1ccc(Cl)cc1	x	n	n
Cc1noc(C)c1S(=O)(=O)Nc1ccc2c(c1)C(=O)N([C@H](C)CO)C[C@@H](C)[C@@H](CN(C)C(=O)Nc1ccccc1)OCCCC[C@@H](C)O2	n	n	-84
C[C@@H]1CCCCO[C@H](CN(C)Cc2ccc(Cl)c(Cl)c2)[C@@H](C)CN([C@@H](C)CO)C(=O)c2cc(NC(=O)c3ccccc3)ccc2O1	x	n	-90
C[C@H](CO)N1C[C@H](C)[C@@H](CN(C)S(=O)(=O)c2cccs2)Oc2ccc(NS(=O)(=O)c3cn(C)cn3)cc2CC1=O	n	n	n
CCCNC(=O)N1[C@H](CO)[C@@H](c2ccc(-c3ccccc3F)cc2)[C@@H]1C#N	n	n	n
C[C@@H]1CCCCO[C@H](CN(C)Cc2ccccc2)[C@@H](C)CN([C@@H](C)CO)C(=O)c2cc(NC(=O)Nc3ccccc3)ccc2O1	x	x	n
N#C[C@H]1[C@H](c2ccc(C#Cc3ccc(F)cc3)cc2)[C@H](CO)N1C(=O)Nc1ccc(F)cc1	n	n	n
CCC(=O)N1CC2(C1)CN(Cc1cccc(Cl)c1)[C@H](CO)c1c2c2ccc(OC)cc2n1C	x	n	-92
CN(C)c1ccc2c(c1)[C@@H]1C[C@H](CC(=O)N3CCc4ccccc4C3)O[C@@H](CO)[C@@H]1O2	101	n	u
C[C@@H]1CN([C@@H](C)CO)C(=O)Cc2cc(NC(=O)NC3CCCCC3)ccc2O[C@H]1CN(C)CC1CC1	n	n	n
O=C(C[C@H]1C[C@@H]2c3cc(NC(=O)Nc4ccccc4)ccc3O[C@@H]2[C@H](CO)O1)NCc1ccccc1	n	n	-88
COc1ccc2c3c(n(C)c2c1)[C@H](CO)N(C(=O)c1ccccc1)CC31CCN(C(=O)c2ccccc2)CC1	x	n	-88
SMILES	Tcruzi prolif	C diff HTS	Pf Dd2 growth
O=C(O)C[C@H]1C[C@H]2c3cc(NC(=O)Nc4ccc(F)cc4)ccc3O[C@H]2[C@H](CO)O1	n	n	n
Cc1ccc(S(=O)(=O)Nc2ccc3c(c2)C(=O)N([C@@H](C)CO)C[C@H](C)[C@@H](CN(C)C(=O)Nc2ccc4c(c2)OCO4)OCCCC[C@@H](C)O3)cc1	x	n	-85
CC(C)C#Cc1ccc2c(c1)O[C@H](CN(C)S(=O)(=O)c1cn(C)cn1)[C@@H](C)CN([C@@H](C)CO)S2(=O)=O	x	n	n
C[C@H]1CN([C@@H](C)CO)C(=O)c2cccc(NC(=O)Nc3ccc(C(F)(F)F)cc3)c2O[C@@H]1CN(C)C(=O)Nc1ccc2c(c1)OCO2	n	n	n
CC(C)C#Cc1ccc([C@H]2[C@@H](C#N)N(C(=O)CN(C)C)[C@@H]2CO)cc1	n	n	n
C[C@H](C(=O)N(C)C[C@H]1OCc2ccccc2-c2c(n(C)c3ccccc23)C(=O)N([C@H](C)CO)C[C@@H]1C)c1ccccc1	x	n	n
Cc1noc(C)c1S(=O)(=O)N(C)C[C@H]1OCCCC[C@@H](C)Oc2ccc(NC(=O)C3CCCCC3)cc2C(=O)N([C@@H](C)CO)C[C@H]1C	n	n	n
CNC(=O)C[C@@H]1CC[C@H]2[C@@H](COc3ccc(NC(=O)c4ccc(C(F)(F)F)cc4)cc3C(=O)N2C)O1	n	n	n
